# From PubChem
# ELG1 genotoxic: qHTS screen for small molecules that induce genotoxicity in human embryonic kidney (HEK293T) cells expressing luciferase-tagged ELG1. HEK293T ELG1-luciferase reporter, luminescence, 16 h. Potency, µM (doses to about 46 µM), inactives show at the highest dose activity change, positive = activation, most hits filed as activators. actives 1.3% (n = 330,000); also: % of control where 0% means no effect; nearly all actives have a fitted effect of over 60% in size
#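 Luminescence read-out: rising ELG1-luciferase signal, reflecting elevated ELG1 protein under genetic stress, flags genotoxic compounds. Cells were treated for 16 hr at 37 °C before ONE-Glo detection.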
# FLuc modulator: qHTS profiling assay for firefly luciferase inhibitor/activator using purifed enzyme and Km concentrations of substrates (counterscreen for miR-21 project). Luciferin 4-monooxygenase (Photinus pyralis), P08659. purified FLuc, Km substrates, luminescence inhibition. Potency, µM (series often up to 57.5 µM), inactives show at the top dose activity change, negative = inhibition, hits mostly inhibitors. actives 6.9% (n = 360,000);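 also: plate controls were vehicle for no effect and reference inhibitor for full effect; nearly all actives have a fitted effect of over 55% in size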
# Target sequence (P08659 whole entry, looked up): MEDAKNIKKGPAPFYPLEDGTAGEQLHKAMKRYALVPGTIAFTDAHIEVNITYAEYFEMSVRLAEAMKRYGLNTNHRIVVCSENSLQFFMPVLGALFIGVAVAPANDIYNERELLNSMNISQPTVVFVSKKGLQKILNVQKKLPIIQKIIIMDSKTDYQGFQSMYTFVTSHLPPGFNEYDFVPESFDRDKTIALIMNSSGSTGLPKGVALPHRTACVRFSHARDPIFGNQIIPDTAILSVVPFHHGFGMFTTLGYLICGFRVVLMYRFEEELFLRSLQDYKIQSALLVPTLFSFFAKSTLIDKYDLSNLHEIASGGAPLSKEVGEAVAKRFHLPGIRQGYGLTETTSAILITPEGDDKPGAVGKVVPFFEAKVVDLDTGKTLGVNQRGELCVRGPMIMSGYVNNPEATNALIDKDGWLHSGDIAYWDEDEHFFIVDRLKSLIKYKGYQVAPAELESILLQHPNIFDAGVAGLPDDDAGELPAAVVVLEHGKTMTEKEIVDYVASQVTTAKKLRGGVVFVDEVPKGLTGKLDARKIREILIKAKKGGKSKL
#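 Purified P. pyralis luciferase (10nM final) with 10uM D-luciferin and 10uM ATP (Km levels) in 50mM Tris acetate pH 7.5, 10mM Mg acetate, 0.01% Tween-20, 0.05% BSA; qHTS 6-point titration, ~60 µM downward; luminescence read.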
# SMN2 splice enh: qHTS Assay for Enhancers of SMN2 Splice Variant Expression; Potency, µM (top dose mostly 46.1 µM), without a hit: top-dose activity change, positive = activation, usual class: activators; HEK293 SMN2-luciferase splicing reporter, luminescence, 30-36 h; actives 2.8% (n = 210,000); AID 1458, 2008; also: % of control where 0% means no effect; nearly all actives have a fitted effect of over 55% in size
#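 HEK293 cells carry an SMN2 minigene-luciferase reporter in which exon 7 inclusion puts luciferase in frame. Cells were seeded at 2000 cells/well, attached for 10-12 hours, then exposed to compounds for 30-36 hours at 37C before ONE-Glo luminescence.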
# ELG1 DNA repair: qHTS screen for small molecules that inhibit ELG1-dependent DNA repair in human embryonic kidney (HEK293T) cells expressing luciferase-tagged ELG1 | actives 2.3% (n = 330,000) | Potency, µM (titrated, usually from 46.1 µM), inactives show top-dose activity change, negative = inhibition, hits mostly inhibitors | AID 504467, 2011 | HEK293T ELG1-luciferase reporter, luminescence, 16 h; DNA damage induced by 5-fluorouridine; also: % is scaled to controls: 0 for no effect and ±100 for the full control effect; nearly all actives have a fitted effect of over 55% in size
#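 Overnight (16 hr) co-exposure of 2,000 cells/well to 5-fluorouridine and compound at 37 °C preceded detection. Luciferase was quantified via ONE-Glo luminescence; loss of signal denotes inhibition.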
# Rab9 prom act: qHTS Assay for Rab9 Promoter Activators; Potency, µM (top dose mostly 9.22 µM), for the others: at the top dose activation, negative = inhibition, most hits filed as activators; actives 2.8% (n = 320,000); Huh7 Rab9 promoter-luciferase reporter, luminescence, 24 h; also: % of control where 0% means no effect; nearly all actives have a fitted effect of over 60% in size
#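 Cell-based reporter: Huh7 stable for Rab9 promoter-driven luciferase, plated in reduced-serum medium with 10% FBS at 1500 cells/well, compound-treated 24 h at 37 °C, luminescence read after 10 min reagent.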
# NPC1 prom act: qHTS Assay for NPC1 Promoter Activators | Huh7 NPC1 promoter luciferase reporter, 24 h | Potency, µM (highest dose often 9.22 µM), without a hit: at the highest dose activation, actives largely listed as activators | actives 2.4% (n = 320,000); also: % of control where 0% means no effect; nearly all actives have a fitted effect of over 60% in size
#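 Quantitative HTS used a cell-based reporter: Huh7 cells stably bearing the NPC1 promoter upstream of luciferase were treated with compounds for 24 h, and promoter activation was read as luminescence.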
# * = called active by the depositor; ? = inconclusive; . = not tested or not shown. Most compounds without a hit are left out; they make up all but 9.3% or so of the library. Calls follow the shape of the dose curve; as a rule, active = well fitted curve in the direction sought with a large enough effect; inconclusive = small, poorly fitted or top-dose-only effect, or another doubt; inactive = no such curve, though single readings can be large; an effect the other way counts as inactive or inconclusive. Potency is read from the fitted curve at half-maximal effect.
SMILES,ELG1 genotoxic,FLuc modulator,SMN2 splice enh,ELG1 DNA repair,Rab9 prom act,NPC1 prom act
Cc1ccc(CN(C)C(=O)CN2C(=O)NC(c3ccccc3)(c3ccccc3)C2=O)c(C)c1,-11.8%,-0.5%,.,?,-2.7%,-1.3%
CCOc1ccccc1/C=N/N1CCN(Cc2ccccc2)CC1,1.3%,-9.6%,.,0.1%,-5.1%,-8.0%
Cn1cccc1/C=C1\Cc2ccccc2C1=O,?,6.75µM*,?,?,?,-26.0%
CCOc1ccc(C(=O)Nc2nnc(SCc3cc(=O)n4ccccc4n3)s2)cc1,.,-12.7%,.,.,.,.
COC(=O)C1CCN(C(=O)c2ccc3nccnc3c2)CC1,9.7%,-2.9%,.,3.5%,-4.1%,-7.4%
COc1cccc(C(=O)NCC(=O)N/N=C(C)\C=C\c2ccccc2)c1,-12.9%,-18.3%,-22.5%,0.0%,1.8%,-5.4%
Nc1nnc(SCCCOc2ccc(F)cc2)s1,-4.6%,15.1µM*,.,-5.8%,3.0%,-4.5%
CCc1ccc(-c2nc(SCC(=O)N(CC)C3CCS(=O)(=O)C3)n[nH]2)cc1 (configuration not stated),9.0%,3.38µM*,.,?,?,21.4%
Cc1cccc(C(=O)O/N=C/c2c(Cl)n(C)c3ccccc23)c1,-1.0%,?,5.4%,2.4%,1.3%,-0.8%
COc1cc(-c2nnc(-c3cccs3)o2)cc(OC)c1OC,5.7%,-1.5%,?,?,5.6%,5.1%
CC(C)(C)C1CCc2sc(C(=O)NNC(=O)CCl)cc2C1 (configuration not stated),?,4.78µM*,-17.7%,?,-44.7%,-42.4%
COC(=O)Cc1ccc(NC(=S)NNC(=O)c2ccccc2Br)cc1,0.3%,-0.7%,-9.7%,5.3%,-1.4%,-2.5%
CC(C)c1ccc(C2Sc3ccccc3NC3=C2C(=O)c2ccccc23)cc1 (configuration not stated),.,6.01µM*,-27.2%,.,.,.
O=C(COC(=O)c1nc(Cl)ccc1Cl)c1ccc(Cl)s1,1.1%,?,1.5%,18.3%,-6.2%,5.4%
O=C(Nc1nccs1)c1ccc(N2CCOCC2)c([N+](=O)[O-])c1,?,12µM*,.,?,2.24µM*,1.78µM*
COC(=O)c1ccccc1NC(=O)CSc1ncn[nH]1,0.0%,-0.4%,.,-1.1%,-4.1%,0.9%
CCCn1nc(C(=O)NC2CC2)c2ccccc2c1=O,2.1%,3.2%,.,17.9%,-0.1%,-2.6%
Cc1cccc(NC(=O)c2sc3nc(-c4ccc(F)cc4)cn3c2C)n1,3.6%,-14.5%,-25.9%,12.9%,-1.7%,3.8%
Cc1nc2scc(-c3ccccc3)c2c(=O)n1/N=C/c1ccco1,-2.6%,0.3%,-6.4%,14.6µM*,2.8%,0.3%
COc1ccc(-c2cn3nc(N4CCCC(C(=O)Nc5cc(C)cc(C)c5)C4)sc3n2)cc1 (configuration not stated),.,-18.7%,.,.,.,.
CSc1nnc(-c2ccc(Cl)cc2Cl)o1,?,12µM*,15.6%,?,?,?
